This note sets out measurements from PubChem BioAssay (EPA / NIEHS).

The nature of test [1]: ATG_CRE_CIS: Attagene CIS-FACTORIAL HepG2 Assay for human cAMP Responsive Element (CRE) binding protein 3 (AID 2282926). The note with it: HepG2 CRE cis-reporter, Attagene multiplexed mRNA; actives raise or lower the signal. The procedure, abridged: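 Assay format: transient reporter transfection of HepG2, 24 h treatment, total RNA isolation with DNase I step. Reporter abundance read by fluorescence after PCR and capillary separation; DMSO-normalised gain or loss fitting.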

Test [2] addresses CCAAT/enhancer-binding protein beta (Homo sapiens) (UniProt P17676). As to the kind of experiment: ATG_C_EBP_CIS: Attagene CIS-FACTORIAL HepG2 Assay for human CCAAT/Enhancer Binding Protein (C/EBP) beta (AID 2282927). The note with it: HepG2 Attagene cis-factorial transcription factor reporter; actives raise or lower the signal. The essentials:
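Following a 24 h incubation with test chemical, transfected HepG2 cells yielded RNA whose reporter transcripts were quantified by RT-PCR and fluorescent capillary electrophoresis, with DMSO serving as baseline for bidirectional fitting.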

Test [3] in a line: ATG_CMV_CIS: Attagene CIS-FACTORIAL HepG2 Assay for human CMV (Internal Marker) (AID 2282928).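 Note: endpoint acts as a background internal control marker rather than a target.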 The conditions noted are these: HepG2 CMV promoter reporter, transcription factor profiling; actives raise or lower the signal. The essentials:
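Fluorescence intensity of RT-PCR-derived reporter fragments, resolved by capillary electrophoresis, gives the signal. HepG2 liver cells bearing transfected cis-element reporters were treated 24 h; activity in either direction was fit relative to DMSO-treated controls.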

Test [4] is described as follows: ATG_DR4_LXR_CIS: Attagene CIS-FACTORIAL HepG2 Assay for human Liver X Receptor (LXR), DR4 submotif (AID 2282929). The note with it: HepG2 Attagene DR4 cis-reporter, mRNA transcription; actives raise or lower the signal. The essentials: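 Cells were transfected with multiple reporter transcription units, exposed to chemicals for 24 hours, then lysed for RNA. Reporter mRNA induction was measured by RT-PCR with capillary electrophoresis detection and fitted in both directions relative to DMSO.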

Test [5] deals with Aryl hydrocarbon receptor (Homo sapiens) (UniProt P35869). As to the kind of experiment: ATG_Ahr_CIS: Attagene CIS-FACTORIAL HepG2 Assay for human Aryl Hydrocarbon Receptor (Ahr) (AID 2282930). The conditions noted are these: HepG2 AhR cis-factorial reporter transcription; actives raise or lower the signal. The procedure, abridged:
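Values derive from bidirectional fitting against DMSO negative control. Underlying signal: cis-element reporter mRNA in transiently transfected HepG2, harvested 24 h post-dose and measured by RT-PCR plus capillary electrophoresis.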

The nature of test [6]: ATG_AP_1_CIS: Attagene CIS-FACTORIAL HepG2 Assay for human Activator Protein 1 (AP-1) (AID 2282931). The conditions noted are these: HepG2 Attagene cis-factorial AP-1 reporter mRNA; actives raise or lower the signal. The procedure, abridged: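 Endogenous transcription-factor activity in human HepG2 liver cells is read through a cis-promoter reporter transcript, sampled 24 h after dosing. Detection uses RT-PCR with capillary electrophoresis; values come from bidirectional fitting relative to DMSO.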

A short description of test [7]: ATG_AP_2_CIS: Attagene CIS-FACTORIAL HepG2 Assay for human Activator Protein 2 (AP-2) (AID 2282932). The conditions noted are these: HepG2 AP-2 cis-reporter, Attagene transcription factor profiling; actives raise or lower the signal. The essentials:
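Cells (HepG2) transfected with promoter-driven reporter constructs, treated 24 h. Total RNA reverse-transcribed, reporter cDNA PCR-amplified, FAM-labelled by primer extension, digested, resolved by capillary electrophoresis. Activity fitted both directions versus DMSO.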

Test [8] in a line: ATG_BRE_CIS: Attagene CIS-FACTORIAL HepG2 Assay for human Bone Morphogenetic Protein (BMP) Response Element (BRE) (AID 2282933). The note with it: HepG2 BMP response element reporter, Attagene transcription factor profiling; actives raise or lower the signal. The procedure, abridged:
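A HepG2 multiplex reporter system measured inducible reporter mRNA 24 h post-dosing. Detection: RT-PCR, 6-FAM primer extension, HpaI digestion, capillary electrophoresis. Activity fitted bidirectionally relative to DMSO.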

The target in test [9] is Retinoic acid receptor alpha (Homo sapiens) (UniProt P10276). Kind of test: ATG_DR5_RAR_CIS: Attagene CIS-FACTORIAL HepG2 Assay for human Retinoic Acid Receptor Alpha (RARE), DR5 submotif (AID 2282934). The conditions noted are these: HepG2 Attagene cis-factorial RARE DR5 reporter, mRNA; actives raise or lower the signal. The essentials:
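Endpoint fitted in both directions relative to DMSO as negative control. It reflects DR5 cis-element reporter mRNA induction in transiently transfected HepG2 cells, measured 24 h after dosing through RT-PCR and fluorescent capillary electrophoresis.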

Test [10] can be described thus: ATG_E_Box_CIS: Attagene CIS-FACTORIAL HepG2 Assay for human Enhancer Box (E-box) (AID 2282936). The conditions noted are these: HepG2 E-box cis-reporter transcription, actives raise or lower the signal. The procedure, abridged: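 Endogenous transcription factor activity was sensed in human HepG2 liver cells through transfected cis-promoter reporter units. After 24 h of dosing, total RNA was reverse-transcribed and reporter cDNA resolved by capillary electrophoresis.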

Test [11] in a line: ATG_M_61_CIS: Attagene CIS-FACTORIAL HepG2 Assay for M61 Transcription Factor (Internal Marker) (AID 2282937). The note with it: HepG2 Attagene CIS-FACTORIAL M61 internal marker reporter; actives raise or lower the signal. The essentials: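 Cells were transfected with reporter units under cis-regulatory promoters, treated with chemicals for 24 h, then lysed for RNA. Reporter transcripts were quantified by RT-PCR and capillary electrophoresis, and activity was fitted bidirectionally against DMSO.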

A short description of test [12]: ATG_EGR_CIS: Attagene CIS-FACTORIAL HepG2 Assay for human Early Growth Response 1 (EGR1) (AID 2282938). The note with it: HepG2 Attagene CIS-FACTORIAL EGR reporter mRNA; actives raise or lower the signal. The procedure, abridged: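 Endogenous TF activity in HepG2 liver cells was gauged through cis-promoter reporter constructs transiently transfected. After 24 h dosing, reporter mRNA was quantified by RT-PCR and capillary electrophoresis, and curves fitted in both directions versus DMSO.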

Test [13] is described as follows: ATG_M_19_CIS: Attagene CIS-FACTORIAL HepG2 Assay for M19 Transcription Factor (Internal Marker) (AID 2282939). The note with it: HepG2 Attagene CIS-FACTORIAL M19 internal marker reporter; actives raise or lower the signal. The essentials:
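Chemical-treated HepG2 (24 h) with MRTU constructs; reporter transcripts detected by fluorescent RT-PCR fragment analysis on capillary electrophoresis. Internal background marker, DMSO as baseline.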

A short description of test [14]: ATG_Ets_CIS: Attagene CIS-FACTORIAL HepG2 Assay for human Erythroblast Transformation Specific (ETS) (AID 2282941). The conditions noted are these: HepG2 ETS cis-reporter transcription, actives raise or lower the signal. The procedure, abridged: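 Multiplexed reporter transcript profiling: HepG2, 24 h treatment, total RNA to cDNA, PCR, 6-FAM labelling, HpaI cut, capillary electrophoresis. Gain- or loss-of-signal fitted against DMSO.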

Test [15] has as its target Hepatocyte nuclear factor 3-beta (Homo sapiens) (UniProt Q9Y261). As to the kind of experiment: ATG_FoxA2_CIS: Attagene CIS-FACTORIAL HepG2 Assay for human Forkhead box A2 (FOXA2) (AID 2282942). The note with it: HepG2 cis-reporter transcription factor activity, 24 h; actives raise or lower the signal. The essentials: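 Endogenous transcription factor activity was read in HepG2 cells carrying transiently transfected cis-promoter reporter units. After 24 h dosing, reporter mRNA was quantified by RT-PCR and capillary electrophoresis, and values fitted bidirectionally versus DMSO.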

Test [16] can be described thus: ATG_FoxO_CIS: Attagene CIS-FACTORIAL HepG2 Assay for human Forkhead box O (FoxO) (AID 2282943). The conditions noted are these: HepG2 Attagene cis-reporter, FoxO element, mRNA; actives raise or lower the signal. The essentials: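 Values reflect reporter mRNA induction or loss in HepG2 cells 24 h post-dosing, fitted bidirectionally with DMSO as negative control and baseline. Detection used RT-PCR and fluorescence capillary electrophoresis.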

Test [17] in a line: ATG_GATA_CIS: Attagene CIS-FACTORIAL HepG2 Assay for human GATA Binding Protein (AID 2282944). The conditions noted are these: HepG2 GATA cis-element reporter, Attagene multiplex mRNA; actives raise or lower the signal. The essentials: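 Transfected cis-reporter HepG2 cells were treated with chemicals for 24 hours. Total RNA was then converted to cDNA, amplified with reporter-specific primers and analysed by fluorescent capillary electrophoresis, using DMSO-treated wells as baseline.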

Test [18] in a line: ATG_GLI_CIS: Attagene CIS-FACTORIAL HepG2 Assay for human Zinc Finger Protein GLI1 (AID 2282945). The conditions noted are these: HepG2, Attagene cis-factorial reporter mRNA, GLI element; actives raise or lower the signal. The essentials: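 HepG2 cells transiently transfected with cis-promoter multiplexed reporter units report endogenous transcription factor activity. After 24 h chemical exposure, reporter mRNA was quantified by RT-PCR, 6-FAM labelling, HpaI digestion and capillary electrophoresis, with bidirectional fitting against DMSO.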

The target of test [19] is Transcription factor E2F1 (Homo sapiens) (UniProt Q01094). As to the kind of experiment: ATG_E2F_CIS: Attagene CIS-FACTORIAL HepG2 Assay for human E2F Transcription Factor 1 (AID 2282935). The conditions noted are these: HepG2 Attagene cis-reporter, E2F reporter RNA transcripts; actives raise or lower the signal. The procedure, abridged:
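First, HepG2 cells were transfected with reporter transcription units. Next, they were dosed for 24 h. Then RNA was isolated, converted to cDNA, PCR-amplified, FAM-labeled, HpaI-digested and analyzed by capillary electrophoresis.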

Molecules are shown by their SMILES. The source made the active and inactive calls. Rule for the calls: active = hit-call score of the fitted dose curve at least 0.9, where 1 is the maximum; inactive = score below 0.9.

Sequence of Transcription factor E2F1 (Homo sapiens) (Q01094 whole entry, looked up): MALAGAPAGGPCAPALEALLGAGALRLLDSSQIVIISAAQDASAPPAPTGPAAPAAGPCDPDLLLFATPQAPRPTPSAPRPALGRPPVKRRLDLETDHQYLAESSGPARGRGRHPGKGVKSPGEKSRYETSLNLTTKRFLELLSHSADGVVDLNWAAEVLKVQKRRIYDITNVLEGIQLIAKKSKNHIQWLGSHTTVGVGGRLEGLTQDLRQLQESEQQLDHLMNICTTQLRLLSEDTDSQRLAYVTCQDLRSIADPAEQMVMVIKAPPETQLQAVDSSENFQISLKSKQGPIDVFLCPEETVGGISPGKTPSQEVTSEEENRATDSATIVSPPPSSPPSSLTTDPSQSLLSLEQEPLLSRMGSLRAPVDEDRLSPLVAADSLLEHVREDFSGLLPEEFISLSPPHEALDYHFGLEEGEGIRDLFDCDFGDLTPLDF
Sequence of Retinoic acid receptor alpha (Homo sapiens) (P10276 whole entry, looked up): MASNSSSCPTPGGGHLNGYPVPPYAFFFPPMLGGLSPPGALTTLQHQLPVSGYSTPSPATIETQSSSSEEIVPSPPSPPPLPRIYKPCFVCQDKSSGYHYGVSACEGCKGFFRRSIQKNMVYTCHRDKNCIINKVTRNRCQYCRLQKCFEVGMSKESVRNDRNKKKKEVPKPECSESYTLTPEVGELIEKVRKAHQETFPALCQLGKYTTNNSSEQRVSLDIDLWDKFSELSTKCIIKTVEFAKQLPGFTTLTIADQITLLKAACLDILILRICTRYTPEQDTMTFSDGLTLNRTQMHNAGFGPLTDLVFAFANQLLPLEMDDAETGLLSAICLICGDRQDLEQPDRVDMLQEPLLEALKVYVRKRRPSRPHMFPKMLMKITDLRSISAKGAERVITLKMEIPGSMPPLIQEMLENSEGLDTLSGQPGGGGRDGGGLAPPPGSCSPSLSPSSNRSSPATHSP
Sequence of CCAAT/enhancer-binding protein beta (Homo sapiens) (P17676 whole entry, looked up): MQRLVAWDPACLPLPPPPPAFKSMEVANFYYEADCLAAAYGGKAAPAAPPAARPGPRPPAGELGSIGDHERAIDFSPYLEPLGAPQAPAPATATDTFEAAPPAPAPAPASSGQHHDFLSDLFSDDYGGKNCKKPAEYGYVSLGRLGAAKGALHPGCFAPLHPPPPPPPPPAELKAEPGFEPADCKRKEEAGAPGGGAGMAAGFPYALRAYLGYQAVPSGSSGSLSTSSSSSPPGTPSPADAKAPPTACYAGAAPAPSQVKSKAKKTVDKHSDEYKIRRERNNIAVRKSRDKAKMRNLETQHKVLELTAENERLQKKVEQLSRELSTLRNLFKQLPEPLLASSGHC
Sequence of Aryl hydrocarbon receptor (Homo sapiens) (P35869 whole entry, looked up): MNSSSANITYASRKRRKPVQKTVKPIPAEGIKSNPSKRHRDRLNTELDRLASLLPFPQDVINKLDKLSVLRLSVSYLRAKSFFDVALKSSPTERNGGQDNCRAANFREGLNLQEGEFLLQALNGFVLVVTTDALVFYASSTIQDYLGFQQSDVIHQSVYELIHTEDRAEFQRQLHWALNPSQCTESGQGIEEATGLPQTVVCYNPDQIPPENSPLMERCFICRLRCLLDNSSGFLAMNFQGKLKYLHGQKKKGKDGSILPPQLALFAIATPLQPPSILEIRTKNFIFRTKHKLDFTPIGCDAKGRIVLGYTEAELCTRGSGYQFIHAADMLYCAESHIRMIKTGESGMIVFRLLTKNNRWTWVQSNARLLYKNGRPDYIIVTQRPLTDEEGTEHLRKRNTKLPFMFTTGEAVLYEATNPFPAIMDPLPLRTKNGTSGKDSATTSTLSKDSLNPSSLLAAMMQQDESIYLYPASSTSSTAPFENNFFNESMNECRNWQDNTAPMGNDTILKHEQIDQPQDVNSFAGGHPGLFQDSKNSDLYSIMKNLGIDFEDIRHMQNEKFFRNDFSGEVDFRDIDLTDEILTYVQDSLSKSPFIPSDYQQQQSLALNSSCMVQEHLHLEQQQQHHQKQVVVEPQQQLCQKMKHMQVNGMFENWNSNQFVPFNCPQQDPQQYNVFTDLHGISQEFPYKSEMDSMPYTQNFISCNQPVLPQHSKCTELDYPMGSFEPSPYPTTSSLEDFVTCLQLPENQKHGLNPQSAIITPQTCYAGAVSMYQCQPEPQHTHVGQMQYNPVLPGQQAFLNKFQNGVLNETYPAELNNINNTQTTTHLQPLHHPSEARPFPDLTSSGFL
Sequence of Hepatocyte nuclear factor 3-beta (Homo sapiens) (Q9Y261 whole entry, looked up): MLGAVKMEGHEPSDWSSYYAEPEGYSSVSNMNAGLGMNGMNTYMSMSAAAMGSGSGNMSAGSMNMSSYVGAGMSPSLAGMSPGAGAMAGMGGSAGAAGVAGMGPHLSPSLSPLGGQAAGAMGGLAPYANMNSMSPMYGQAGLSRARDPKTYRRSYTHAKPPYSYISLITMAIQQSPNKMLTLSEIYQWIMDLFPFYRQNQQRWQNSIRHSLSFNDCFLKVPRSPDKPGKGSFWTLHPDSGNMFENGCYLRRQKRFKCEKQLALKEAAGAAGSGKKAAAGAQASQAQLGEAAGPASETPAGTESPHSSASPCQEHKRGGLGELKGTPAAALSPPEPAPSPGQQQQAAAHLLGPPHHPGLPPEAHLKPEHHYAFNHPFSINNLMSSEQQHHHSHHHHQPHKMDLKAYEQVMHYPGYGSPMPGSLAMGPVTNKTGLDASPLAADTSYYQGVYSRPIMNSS

`O=[N+]([O-])c1ccc(O)cc1C(F)(F)F`: the AC50 in test [1] was 48 µM (active); in test [2], 58.8 µM (active); in test [3], 100 µM (active); in test [5] it was 53.8 µM (active); in test [6], 71.8 µM (active); in [7], 26.4 µM (active). Moreover, the AC50 in test [8] is 37.5 µM (active). Besides, the compound was classed as inactive in test [4], in test [9], in test [10], in test [11], in [12] and in test [13]. In addition, the result in test [14], in test [15], in test [16], in test [17] and in [18] was inactive.
Regarding `CCC(C)S` (stereo unspecified), the result in [1], in test [2], in test [3], in test [4], in [5] and in test [6] was inactive. In addition, the outcome in test [7], in test [8], in [9], in [10], in test [11] and in [12] was inactive. For the same compound, the compound was classed as inactive in test [13], in [14], in [15], in test [16], in [17] and in test [18].
On to `c1ccc(CN(Cc2ccccc2)Cc2ccccc2)cc1`, for which the outcome in [1], in test [2], in test [3], in [5], in test [6] and in test [7] was inactive. Moreover, the call in test [8], in [9], in [19], in [10], in test [11] and in test [13] was inactive. Besides, the compound was classed as inactive in test [14], in test [15] and in test [17]. For the same compound, the AC50 is 18.4 µM (active) in test [4] and 100 µM (active) in test [18].
As to `CCCCCCCC/C=C\CCCCCCCC(=O)OCC`, the result in [1], in test [2], in test [3], in [4], in test [5] and in test [6] was inactive. Also, the compound was classed as inactive in test [7], in test [9], in test [19], in [10], in [11] and in test [12]. The result in test [14], in [15], in test [16], in [17] and in test [18] was inactive.
`Nc1ccc2cc(S(=O)(=O)O)cc(O)c2c1N=Nc1ccccc1C(F)(F)F`: the result in test [1], in [2], in [3], in [4], in test [6] and in [7] was inactive. The compound was called inactive in test [9], in test [19], in test [10], in test [11], in test [12] and in test [13]. In addition, the outcome in test [14], in [15], in test [16], in [17] and in test [18] was inactive. In test [5], the AC50 is 12.6 µM (active).
As for `CC1=NN(c2ccc(S(=O)(=O)O)cc2)C(=O)C1`, the result in [1], in test [2], in [3], in [4], in [5] and in test [6] was inactive. The compound was called inactive in [7], in [9], in [19], in test [10], in [11] and in [12]. The compound was classed as inactive in [13], in test [14], in test [15], in [16], in test [17] and in test [18].
With `IC(I)I`, the call in test [1], in [2], in test [3], in test [4], in test [6] and in test [7] was inactive. For the same compound, the outcome in test [9], in test [19], in test [10], in [11], in test [12] and in test [13] was inactive. The call in test [14], in [15], in [16], in test [17] and in [18] was inactive. For the same compound, the AC50 in [5] is 12.8 µM (active).
With `CCC1CCCCC1`, the outcome in test [1], in [2], in test [3], in test [4], in test [5] and in [6] was inactive. Also, the outcome in test [7], in [8], in [9], in test [10], in test [11] and in test [13] was inactive. The compound was called inactive in test [14], in test [15], in test [16], in test [17] and in test [18].
